Inconclusive results are not listed. The source made the active and inactive calls. Unless noted, the call rests on the fitted dose curve; in most records, active means well fitted curve in the direction sought with a large enough effect in the repeat runs; inconclusive means weak or mixed curves; inactive means no such curve, though single readings can be large; an effect the other way counts as inactive or inconclusive.
Columns and labels:
[1] = qHTS assay for small molecules that induce genotoxicity in human embryonic kidney cells expressing luciferase-tagged ATAD5 (AID 651632); further: nearly all actives have a fitted effect of over 15% in size; further: potency means the concentration at half of the fitted maximal effect
Procedure, shortened: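 Reporter cells (HEK293T) express luciferase-tagged ATAD5, a protein that accumulates after DNA damage. Treat 16 hr at 37C/5% CO2, add Amplite, wait 30 min at RT, and read luminescence.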

[2] = qHTS assay for small molecule agonists of the p53 signaling pathway - cell viability (AID 651633; calls by dose curve; further: nearly all actives have a fitted effect of over 30% in size; further: potency means the concentration at half of the fitted maximal effect)
Procedure, shortened: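 p53RE-bla cells were treated with compound for 16 hours at 37 C. Cytotoxicity was then measured as CellTiter-Glo luminescence after 30 min at room temperature.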

[3] = qHTS assay for small molecule disruptors of the mitochondrial membrane potential (AID 720635); further: potency means the concentration at half of the fitted maximal effect
Procedure, shortened: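 HepG2 cells exposed to compound 1 hr at 37C, then Mito-MPS dye 30 min. Ratio read of aggregate (540/590 nm) versus monomer (490/535 nm) fluorescence.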

[4] = qHTS assay to test for compound auto fluorescence at 590 nm (red) in HepG2 cells (AID 720674)
Procedure, shortened: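 Fluorescence at 590 nm emission following 540 nm excitation was recorded from HepG2 wells one hour after compound transfer, with DMSO-only wells as vehicle and Rose Bengal sodium equivalency as the scale.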

[5] = qHTS assay to test for compound auto fluorescence at 535 nm (green) in HepG2 cells (AID 720675)
[6] = qHTS assay to test for compound auto fluorescence at 460 nm (blue) in HEK293 cells (AID 720678)
Procedure, shortened: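 Intrinsic compound fluorescence is recorded in live HEK293 cultures after overnight incubation at 37C, 5% CO2, using excitation 405 nm and emission 460 nm. Values are referenced to triamterene.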

[7] = qHTS assay to test for compound auto fluorescence at 590 nm (red) in HEK293 cells (AID 720679)
Procedure, shortened: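 Red autofluorescence, HEK293 cells: 2,000 cells/well; attach 4-5 hr 37C; add 23 nL cpd or DMSO; incubate o/n 37C 5% CO2; read Ex540/Em590; Rose Bengal sodium reference.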

[8] = qHTS assay to test for compound auto fluorescence at 535 nm (green) in HEK293 cells (AID 720680)
[9] = qHTS assay to test for compound auto fluorescence at 460 nm (blue) in HEK293 cell free culture (AID 720681)
Procedure, shortened: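 Compounds were added to cell-free DMEM with 10% FBS and fluorescence read directly. The blue channel used 405 nm excitation and 460 nm emission, with triamterene as the reference fluorophore.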

[10] = qHTS assay to test for compound auto fluorescence at 535 nm (green) in HEK293 cell free culture (AID 720682)
Procedure, shortened: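 Read-out: 485/535 nm fluorescence intensity, calibrated against fluorescein. Medium only (DMEM + 10% FBS, no cells); test compound or DMSO vehicle added by pintool before plate reading.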

[11] = qHTS assay to test for compound auto fluorescence at 590 nm (red) in HEK293 cell free culture (AID 720683)
Procedure, shortened: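 Cell-free wells of DMEM with 10% FBS received compound, and intrinsic fluorescence was read at excitation/emission 540/590 nm. Values expressed as equivalence to Rose Bengal sodium.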

[12] = qHTS assay to test for compound auto fluorescence at 590 nm (red) in HepG2 cell free culture (AID 720684)
Procedure, shortened: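 Compound was pinned into wells holding MEM with 10% FBS and no cells, and red fluorescence was read at Ex/Em 540/590 nm. Signal is expressed as auto fluorescence equivalency relative to Rose Bengal sodium.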

[13] = qHTS assay to test for compound auto fluorescence at 460 nm (blue) in HepG2 cell free culture (AID 720685)
Procedure, shortened: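 Compound (23 nL) or DMSO pinned into cell-free MEM with 10% FBS; blue fluorescence read at 405/460 nm excitation/emission, expressed as auto-fluorescence equivalency to triamterene.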

[14] = qHTS assay to test for compound auto fluorescence at 535 nm (green) in HepG2 cell free culture (AID 720686)
[15] = qHTS assay to test for compound auto fluorescence at 460 nm (blue) in HepG2 cells (AID 720687)
Procedure, shortened: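 HepG2 cells in MEM with 10% FBS, attached overnight at 37 C, were exposed to compound or DMSO for 1 hr at 37 C, 5% CO2. Blue fluorescence was read at 405/460 nm, with triamterene as reference fluorophore.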

[16] = biological target: Glucocorticoid receptor (Homo sapiens) (UniProt P04150); test: qHTS assay to identify small molecule agonists of the glucocorticoid receptor (GR) signaling pathway (AID 720691; active means well fitted activation curve with a large enough effect in the signal ratio in the repeat runs, not every such curve was filed as active; the % refers to the signal ratio); details: GR-bla HeLa, beta-lactamase reporter ratio, 18 h; activation: at 62.4 µM (top of the series)
Procedure, shortened: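 Reporter read-out: fluorescence intensity following 2 h room-temperature LiveBLAzer B/G FRET substrate loading. Prior step: GR-bla HeLa cells held 4 h, then treated 18 h at 37 C.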

[17] = qHTS assay for small molecule disruptors of the mitochondrial membrane potential - cell viability (AID 720634; calls by dose curve;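 further: human HepG2 liver cancer cells; nearly all actives have a fitted effect of over 20% in size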)
Procedure, shortened: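 Measuring cytotoxicity alongside mitochondrial potential, the screen quantified ATP by luminescence in HepG2 cells after 1 hr compound incubation and a 30 min room-temperature CellTiter-Glo step.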

[18] = qHTS assay for small molecules that induce genotoxicity in human embryonic kidney cells expressing luciferase-tagged ATAD5 - cell viability (AID 651634; calls by dose curve; further: nearly all actives have a fitted effect of over 25% in size; further: potency means the concentration at half of the fitted maximal effect)
Procedure, shortened: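 Seeding of 2,000 HEK293T ATAD5-luciferase cells per well preceded pin-tool compound transfer. Plates sat 15.5 hr at 37C under 5% CO2, then fluorescence was read after 30 min with CellTiter-Fluor.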

[19] = biological target: Glucocorticoid receptor (Homo sapiens) (UniProt P04150); test: qHTS assay to identify small molecule antagonists of the glucocorticoid receptor (GR) signaling pathway (AID 720692; active means well fitted inhibition curve with a large enough effect in the signal ratio in the repeat runs, not every such curve was filed as active; the % refers to the signal ratio; further: potency means the concentration at half of the fitted maximal effect)
Procedure, shortened: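 Dexamethasone (5 nM final) stimulated a stably integrated GRE-beta-lactamase reporter in HeLa cells during 18 h co-incubation with compounds; signal was quantified as fluorescence intensity of B/G FRET substrate after 2 h.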

Measured: Potency

Glucocorticoid receptor (Homo sapiens), sequence (P04150 whole entry, looked up): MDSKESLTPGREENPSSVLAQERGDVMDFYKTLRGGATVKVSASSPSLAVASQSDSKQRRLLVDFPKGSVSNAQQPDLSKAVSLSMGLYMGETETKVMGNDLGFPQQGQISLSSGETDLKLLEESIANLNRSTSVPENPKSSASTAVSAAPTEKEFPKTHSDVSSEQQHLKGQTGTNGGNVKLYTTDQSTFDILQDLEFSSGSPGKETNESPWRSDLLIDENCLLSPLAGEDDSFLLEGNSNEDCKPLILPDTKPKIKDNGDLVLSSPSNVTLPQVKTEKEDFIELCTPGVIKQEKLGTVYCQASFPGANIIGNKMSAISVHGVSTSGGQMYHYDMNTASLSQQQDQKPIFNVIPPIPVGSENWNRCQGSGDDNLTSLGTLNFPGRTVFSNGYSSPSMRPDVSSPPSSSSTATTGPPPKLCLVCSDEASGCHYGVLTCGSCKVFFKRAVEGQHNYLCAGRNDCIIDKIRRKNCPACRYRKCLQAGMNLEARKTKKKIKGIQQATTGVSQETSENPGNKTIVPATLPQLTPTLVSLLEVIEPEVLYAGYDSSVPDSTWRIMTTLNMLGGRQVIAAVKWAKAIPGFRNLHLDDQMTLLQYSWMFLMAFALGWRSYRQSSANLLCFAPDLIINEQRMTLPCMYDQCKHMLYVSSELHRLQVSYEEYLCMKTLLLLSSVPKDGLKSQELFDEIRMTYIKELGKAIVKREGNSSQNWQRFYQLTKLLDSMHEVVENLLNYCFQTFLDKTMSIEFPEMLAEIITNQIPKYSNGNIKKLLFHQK

CCN(CC)c1ccc(N)cc1
active: [3] 49.9 µM
not listed: [17] | [18] | [19]
inactive: all other assays above

CCCCCCCCCCCCN(CCO)CCO
active: [2] 54.3 µM
not listed: [3] | [6] | [16] | [17] | [18] | [19]
inactive: all other assays above

Cc1nc(Nc2ncc(C(=O)Nc3c(C)cccc3Cl)s2)cc(N2CCN(CCO)CC2)n1
not listed: [3] | [5] | [16] | [18] | [19]
inactive: all other assays above

O=C1C=CC(=O)N1c1ccccc1
active: [2] 48.6 µM | [3] 48.6 µM
not listed: [16] | [17] | [18] | [19]
inactive: all other assays above

C=CC(=O)OCCC#N
not listed: [2] | [3] | [19]
inactive: all other assays above

CC(C)(C)c1cc(/C=C2\SC(=N)NC2=O)cc(C(C)(C)C)c1O
active: [2] 68.6 µM | [3] 12.2 µM
not listed: [6] | [8] | [16] | [18] | [19]
inactive: all other assays above

Brc1ccccc1-c1ccccc1
active: [3] 51.6 µM
not listed: [5] | [10] | [17] | [19]
inactive: all other assays above

Clc1ccccc1CN1CCc2sccc2C1
active: [3] 26.6 µM
not listed: [2] | [8] | [9] | [16] | [19]
inactive: all other assays above

CC(=O)Nc1ccc(O)cc1
not listed: [2] | [16] | [19]
inactive: all other assays above

CCCCCCCC/C=C\CCCCCCCC(=O)N(C)CC(=O)O
active: [2] 43.3 µM
not listed: [3] | [16] | [17] | [18] | [19]
inactive: all other assays above

C=CC(=O)OCCOCC(CC)(COCCOC(=O)C=C)COCCOC(=O)C=C
active: [1] 28.4 µM | [18] 80.2 µM | [19] 22.8 µM
not listed: [2] | [5] | [9] | [16]
inactive: all other assays above

COc1ccc2sc(C(=O)Nc3nnn[nH]3)c(OC(C)C)c2c1
active: [2] 24.2 µM
not listed: [3] | [18] | [19]
inactive: all other assays above

O[C@@H](c1cc(C(F)(F)F)nc2c(C(F)(F)F)cccc12)[C@H]1CCCCN1
active: [2] 21.1 µM | [18] 23.7 µM
not listed: [3] | [16] | [17] | [19]
inactive: all other assays above

c1cc2c3c(c1)ccc1cccc(c13)C2
active: [3] 62.4 µM
not listed: [5] | [9] | [17] | [19]
inactive: all other assays above

O=C(O)CCn1c2c(c3ccccc31)C[C@H](NS(=O)(=O)c1ccc(F)cc1)CC2
not listed: [2] | [6] | [9] | [16] | [19]
inactive: all other assays above
